The record followed here is PubChem BioAssay (NCI).

This is part of a sample that, as a whole, favours compounds with a hit. Of some 83,000 tested, about 20% had one in any assay.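 Treatment: one concentration, 48 hours, 96-well format. Scoring: percent growth, with anything below 10 considered active.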 Unmarked numbers belong to inactive results. Active and inactive are the calls of the source.

The test system of this experiment is LOX IMVI melanoma. In words: NCI-60 one-dose screen, 48 h (100 = growth as untreated, 0 = no growth, -100 = all killed). Particulars: 10 µM unless noted. As for the experimental part:
Growth inhibition of the LOX IMVI human tumor cell line is measured as a screen for anti-cancer activity. Cells are grown in 96 well plates and exposed to the test compound for 48 hours. Compounds are tested at a single concentration, which is 10^-5 M for most compounds. The reported endpoint is percent growth (GI% or GIPRCNT), where numbers from 0 - 100% represent growth inhibition, and numbers from -100% - 0 represent cell death. For example, a value of 40 represents 60% growth inhibition. A value of 0 means no net growth occurred over the course of the experiment. A value of -40 indicates 40% of cells at the beginning of the experiment died by the end of the experiment. A value of -100 means all cells are dead at the end of the experiment.
NCI-60 Human Tumor Cell Lines Screen was performed using the standard one-dose NCI protocol, which is described in more detail at https://dtp.cancer.gov/discovery_development/nci-60/default.htm.
Compounds with GIPRCNT values below 10 were considered active. Activity score was based on GIPRCNT using the following formula: […]
Score is 0 for GIPRCNT values of 100 or above, 50 for GIPRCNT values of 0, and 100 for GIPRCNT values of -100.
For the compound `CCOc1cc(/C=C/C(=O)CC(=O)/C=C/c2ccc(OC(=O)CNc3nc4ccc(OC)cc4s3)c(OCC)c2)ccc1OC(=O)CNc1nc2ccc(OC)cc2s1`, the growth is 6.98% (active).
The same measure for `O=C(Nc1cccc(Cl)c1)Nc1cccc(Cl)c1`: 89.1%; for `Cc1cc(C)cc(S(=O)(=O)n2ccc(-c3ccc4c(c3)CCC(C)(C)O4)n2)c1`: 95%; for `CS(=O)(=O)N1CCN(Cc2cc3nc(-c4cccc5[nH]ncc45)nc(N4CCOCC4)c3s2)CC1` (tested in a mixture with another compound): 18.8%.
The same measure for `COc1cccc(/C=C2\Cc3ccccc3C2=O)c1`: 99.5%; for `Nc1nc(NC2CC2)c2ncn(C3C=CC(CO)C3)c2n1` (stereo not given): 103%.
To `COc1cccc(C=Nc2cc(C(C)C)c(O)cc2C)c1O` belongs 94.8%; to `NC(=O)c1cc(Cl)ccc1NC(=O)c1ccccc1-c1ccccc1`, 28.9%; to `CC1C(=O)NC2=Nc3ccccc3C(=O)NN21` (stereo not given), 95.4%.
For the compound `CN1CCN(CCCCCN=c2cc3c(=O)n(CCCCCN4CCN(C)CC4)c(=O)c4c(NCCCCCN5CCN(C)CC5)cc5c(O)n(CCCCCN6CCN(C)CC6)c(=O)c2c5c4-3)CC1`, the growth is 1.9% (active).
The same measure for `Cc1c2oc3c(C)ccc(C(=O)OC(C)C4NC(=O)C(C(C)C)N(C)C(=O)CN(C)C(=O)C5CCCN5C(=O)C(C(C)C)NC4=O)c3nc-2c(C(=O)OC(C)C2NC(=O)C(C(C)C)N(C)C(=O)CN(C)C(=O)C3CCCN3C(=O)C(C(C)C)NC2=O)c(N)c1=O` (stereo not given): 4.35% (active); for `Cc1cc(Br)c(C)cc1Br`: 97.6%; for `CCOC(=O)Nc1ccc2c3c(cccc13)-c1ccccc1-2`: 30.5%.
To `Cc1cn(C(C=O)OC(C=O)CO)c(=O)[nH]c1=O` (stereo not given) belongs 103%.
For `O=C(CC1Sc2ccccc2NC1=O)NNc1cccc(Cl)c1Cl` (stereo not given), the growth is 88.8%.
To `COc1ccc2cc(-c3nc4ccccc4[nH]3)c(=O)oc2c1` belongs 80.4%.
The same measure for `COc1ccc2c3c(ccc2c1)C(=O)/C(=C\O)CC3`: 87.1%; for `O=c1ncc(-c2ccc(C(F)(F)F)cc2)c(NC2CCCCCC2)[nH]1`: 57.9%.
To `CC(C)Cn1cnc2c(NCn3nc(-c4cc(Cl)cc(Cl)c4Cl)n(/N=C/c4ccc(Cl)cc4)c3=S)nc3ccccc3c21` belongs 74.4%; to `CC(C)N(Cc1ccccc1)c1c(S)ssc1=S`, 10.1%.
As to `CCN(CC)CCSc1ncnc2c1cnn2-c1ccc(S(N)(=O)=O)cc1`, the growth is 87%.
The same measure for `CCn1cnc(C[C@H](NC(=O)[C@H](CCCCNC(=O)Nc2cc(C(F)(F)F)cc(C(F)(F)F)c2)NC(=O)Nc2cc(C(F)(F)F)cc(C(F)(F)F)c2)C(=O)OC)c1`: -100% [100 µM] (active).
`COc1ccc(/C=C2\CCc3ccccc3C2=O)cc1`: the growth was 77.2%.
To `O=C1/C(=C/c2cccc(Cl)c2)CCc2ccccc21` belongs 90.9%.
The same measure for `O=[N+]([O-])c1ccc2[nH]cc(-c3c4ccccc4cc4[nH]c5ccc([N+](=O)[O-])cc5c34)c2c1`: 21.3%.
To `CCSc1nc(Nc2ccc(S(=O)(=O)Nc3ccon3)cc2)c(C#N)c(-c2cccc(Br)c2)n1` belongs 94.1%.
Turning to `CN(C)CCCNc1nn2c(=O)c3ccccc3nc2c2ccccc12`, the growth is 33.8%.
To `COc1cc(/C=C2\CN(S(=O)(=O)c3ccc(C)cc3)C/C(=C\c3cc(CN4CCOCC4)c(O)c(OC)c3)C2=O)cc(CN2CCOCC2)c1O` belongs -49.3% (active); to `O=C(O)c1ccc(CNS(=O)(=O)c2ccc3ccccc3c2)cc1`, 100%; to `CC12CCC3C(=CCc4cc(O)ccc43)C1CCC2=O` (stereo not given), 102%.
The same measure for `CCCCCCCCCCOC(C)=O`: 108%.
On to `O=[N+]([O-])c1ccc(N=Nc2c(Cl)cc(O)cc2Cl)cc1`, for which the growth is -12.7% (active).
The same measure for `COc1cc(C(=O)c2cc3c(cc2C)OCO3)cc(OC)c1OC`: 19.7%.
For the compound `Cc1ccc(-c2c3c(N)nc(-c4ccncc4)nc3nc3c2c(C)nn3-c2ccccc2)cc1`, the growth was 8.73% (active).
As to `CCSc1ncc(Br)c(Sc2nc(N)nc3nc[nH]c23)n1`, the growth was 19.5%.
The same measure for `CCSCC1CC(O)(c2ccccc2)C(c2ccccc2)C(c2ccc(Cl)cc2)O1` (stereo not given): -85.2% (active); for `O=c1[nH]cc(Nc2cc(Cl)c3nonc3c2[N+](=O)[O-])c(=O)[nH]1`: 95%; for `COc1cc(/C=C/c2cc(/C=C/c3ccc(O)c(OC)c3)n(C(=O)Cc3ccccc3)n2)ccc1O`: 5.18% (active).
The same measure for `O=C1CNc2cc(Cl)ccc2N1`: 101%.
For `COc1cc(/C=C/C(=O)CC(=O)/C=C/c2ccc(OC(=O)C3C4CC5CC(C4)CC3C5)c(OC)c2)ccc1OC(=O)C1C2CC3CC(C2)CC1C3` (stereo not given), the growth is 108%.
